Inconclusive results are not listed. Where a call stands in place of a potency, no number is given. Activity calls are given as the source filed them. Calls come from the whole dose curve; tested in HEK293 reporter line.
Experiment: qHTS for Inhibitors of the Functional Ribonucleoprotein Complex (vRNP) of Lassa (LASV) Arenavirus: LASV Primary Screen - GLuc reporter signal (AID 1347082); note: nearly all actives have a fitted effect of over 60% in size
Conditions: LASV minigenome vRNP, Gaussia luciferase reporter; series mostly up to 57.5 µM
Potency is the fitted concentration of half-maximal effect.

Row | SMILES | Potency
1 | O=C1CSC(=O)N1C(CCc1ccncc1)COc1ccc(-c2cccc([N+](=O)[O-])c2)cc1 (centres undefined) | 17.2 µM (active)
2 | CC1(C)Oc2cc3oc(-c4cc(O)cc(O)c4)cc3cc2CC1O (centres undefined) | inactive
3 | C=C1C(=CC=C2CCC[C@]3(C)[C@@H]([C@H](C)CCCC(C)(C)O)CC[C@@H]23)C[C@@H](O)C[C@@H]1O | inactive
4 | O=C(O)Cc1ccc(O)c(O)c1 | inactive
5 | CCCC(=O)NCCc1c2n(c3ccc(OC)cc13)CCCc1ccccc1-2 | inactive
6 | N[C@H](CSC(c1ccccc1)(c1ccccc1)c1ccccc1)C(=O)O | inactive
7 | COc1cc2nccc(Oc3ccc(NC(=O)NC4CC4)c(Cl)c3)c2cc1C(N)=O | inactive
8 | COc1c2ccoc2c(OCC=C(C)C)c2oc(=O)ccc12 | inactive
9 | CN1CCCN(C(=O)c2cccc(-c3ccc(C=C4C(=O)Nc5ccc(Cl)cc54)o3)c2)CC1 | inactive
10 | O=C1NCc2c1c1c3ccccc3[nH]c1c1[nH]c3ccccc3c21 | inactive
11 | O=C1OC(=O)C2C3CCC(O3)C12 (centres undefined) | inactive
12 | Fc1ccc(CNc2ncnc3ccc(F)cc23)cc1 | 19.3 µM (active)
13 | CC(N[C@H]1CCCC[C@H]1NC(=O)c1ccc(Cl)cc1)c1cccc2ccccc12 (some centres undefined) | inactive
14 | CNC(=O)[C@H](CC1=CN=C2C=CCC=C12)NC(=O)[C@@H](CC(=O)NO)CC(C)C | 15.3 µM (active)
15 | CCC(C)SSc1ncc[nH]1 (centres undefined) | inactive
16 | Nc1nc(NCCNc2ncc(-n3ccnc3)c(-c3ccc(Cl)cc3Cl)n2)ccc1[N+](=O)[O-] | inactive
17 | FC(F)(F)c1ccc(C=Cc2nc(COc3ccc(CCCCn4ccnn4)cc3)co2)cc1 | 0.0432 µM (active)
18 | O=c1c(-c2ccc(O)cc2)coc2cc(O)ccc12 | inactive
19 | COc1cc2ncnc(Nc3cccc(Cl)c3)c2cc1OC | inactive
20 | Cn1c(=O)c(Oc2ccc(F)cc2F)cc2cnc(NC3CCOCC3)nc21 | inactive
21 | CC(C)NC[C@@H](O)c1ccc(O)c(O)c1 | inactive
22 | OCc1ccc(-c2nn(Cc3ccccc3)c3ccccc23)o1 | inactive
23 | Cc1cc(Nc2cc(CN3CCOCC3)c3nc(C)c(Cc4ccc(Cl)cc4F)n3n2)n[nH]1 | inactive
24 | C[C@H]1C/C=C/[C@@H]2[C@@H]3O[C@]3(C)[C@@H](C)[C@H]3[C@H](Cc4ccccc4)NC(=O)[C@]32OC(=O)O/C=C/[C@](C)(O)C1=O | inactive
